# Assay outcomes (PubChem)
# DT40 TDP1 CPT: DT40-hTDP1 cell growth loss with CPT. chicken DT40 Tdp1-/-;hTDP1 cells + 20 nM CPT, ATP luminescence, 48 h. Potency, µM (series often up to 46.2 µM), without a hit: top-dose activity change, negative = growth inhibition, hits mostly inhibitors. 420,000 tested, 12% active. AID 686979; also: potency is read from the fitted curve at half-maximal effect; nearly all actives have a fitted effect of over 55% in size
#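 Cell growth measured by CellTiter-Glo luminescence after a minimum 48 h, 37 C compound exposure with 20 nM CPT in Tdp1-knockout DT40 cells stably expressing hTDP1, seeded 400/well; qHTS titration format.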
# DT40 TDP1 no CPT: qHTS for Inhibitors of human tyrosyl-DNA phosphodiesterase 1 (TDP1): qHTS in cells in absence of CPT | DT40 Tdp1-/- hTDP1 cells, no CPT, ATP luminescence, 48 h | 420,000 tested, 15% active | Potency, µM (titrated, usually from 46.2 µM), inactives show top-dose activity change, negative = growth inhibition, most hits filed as inhibitors; also: potency is read from the fitted curve at half-maximal effect; nearly all actives have a fitted effect of over 55% in size
#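 Seeded 400 DT40-hTDP1 cells/well (vehicle DMSO, no 20 nM CPT); pinned compounds; ≥48 hr at 37 °C; CellTiter-Glo luminescence as viability measure.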
# HT1080-NT tox: kills 2HG-producing HT-1080-NT fibrosarcoma cells; 360,000 tested, 1.6% active; Potency, µM (top dose mostly 46.1 µM), for inactives: top-dose activity, negative = less viability, actives largely listed as cytotoxic; HT-1080-NT fibrosarcoma viability, CellTiter-Glo ATP luminescence, 48 h;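 also: NT is the 2HG producing partner of a matched IDH1 knockdown line; potency is read from the fitted curve at half-maximal effect; 0% = DMSO-treated cells and -100% = media-only wells without cells; nearly all actives have a fitted effect of over 55% in size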
#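 750 cells/well, RPMI + 5% FBS; 2 h settle, compound pin-transfer, 48 h at 37 degrees C. CellTiter-Glo 10 min RT, luminescence. Normalized to DMSO and media-only wells.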
# HT1080 IDH1KD tx: HT-1080 IDH1 knockdown cell toxicity (counter line). HT-1080 IDH1 knockdown viability, ATP luminescence, 48 h. Potency, µM (series often up to 46.1 µM), inactives show top-dose activity, negative = toxicity, most hits filed as cytotoxic. 360,000 tested, 2% active. AID 686971;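 also: potency is read from the fitted curve at half-maximal effect; 0% = DMSO wells and -100% = cell-free medium wells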
#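 After a 2 h attachment period, IDH1KD HT-1080 cells took pin-transferred compound for 48 h at 37 °C; ATP-based luminescence after 10 min room-temperature reagent incubation reported viability.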
# IL1B secr inh: inflammasome signaling inhibition, IL-1 beta readout; 360,000 tested, 4.7% active; THP-1 LPS/ATP IL-1B secretion, AlphaLISA, 16 h; hits give low values; activity change, % at 57.5 µM; in the data active = activity change below about -50%; inconclusive = mostly about -30% to -49%
#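 THP-1 cells pretreated 1 hr with compounds (up to 57.5 uM final), then stimulated with LPS (250 ng/mL final) plus ATP (1.25 mM final); secreted IL-1B measured by AlphaLISA after 16 hr, decreased signal indicating inhibition.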
# ELG1 repair inh: inhibitors of ELG1-dependent DNA repair in HEK293T cells; HEK293T ELG1-luciferase reporter, luminescence, 16 h; DNA damage induced by 5-fluorouridine; Potency, µM (titrated, usually from 46.1 µM), inactives show at the highest dose activity change, negative = inhibition, hits mostly inhibitors; 330,000 tested, 2.3% active; also: potency is read from the fitted curve at half-maximal effect; nearly all actives have a fitted effect of over 55% in size
#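 Reporter activity after DNA damage by 5-fluorouridine is monitored. Compound-treated cells incubate 16 hr at 37 °C, then ONE-Glo is added for 30 min before luminescence reading.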
# * hit, by the source's call; ? = inconclusive; . = no result given; [ ] = another dose, or the depositor's remark. Compounds with a hit are over-represented: about 19% of the library has one in this group of screens. Unless noted, calls follow the shape of the dose curve; as a rule, active = well fitted curve in the direction sought with a large enough effect; inconclusive = small, poorly fitted or top-dose-only effect, or another doubt; inactive = no such curve, though single readings can be large; an effect the other way counts as inactive or inconclusive. Unless noted, % is scaled to controls: 0 for no effect and ±100 for the full control effect.
SMILES,DT40 TDP1 CPT,DT40 TDP1 no CPT,HT1080-NT tox,HT1080 IDH1KD tx,IL1B secr inh,ELG1 repair inh
COc1ccc(F)cc1C(=O)C1CCCN(C(=O)c2ccccc2N(C)C)C1 (centres undefined),?,18.4µM*,?,-1.5%,-7.9,-22.6%
Cn1ccsc1=NC(=O)c1ccc(S(C)(=O)=O)c([N+](=O)[O-])c1,4.61µM*,4.61µM*,-15.8%,?,-110.0*,?
Cc1ccc(NC(=O)C2CCN(S(=O)(=O)c3c(C)noc3/C=C/c3ccco3)CC2)nc1,?,18.4µM*,-1.2%,-3.7%,0.0,14.6µM*
Oc1ccc(Nc2nc(-c3ccccc3O)nc3ccccc23)cc1,?,?,?,-27.6%,-64.7*,?
Cc1ccc(Sc2ccc(NC(=O)CCN3C(=O)NC4(CCCC4)C3=O)cc2)c(C)c1,?,?,?,?,-3.7,-17.7%
Cc1ccc(-n2nc(-c3ccccc3)cc2Nc2ccccc2N)cc1,-8.9%,-15.8%,16.3%,16.2%,-22.1,-17.0%
c1csc(CCNc2ncnc3sc4c(c23)CCC4)c1,3.66µM*,8.2µM*,-26.2%,?,17.5,?
Cc1oc(-c2ccccc2NC(=O)c2ccsc2)nc1CN(C)CC1CC=CCC1 (centres undefined),-3.5%[9.04 µM],4.0%,.,.,.,.
CCCCCCCCCCCCCCCCCCCCCCO,5.8%,0.9%,.,.,.,.
COc1ccc(F)cc1C(=O)C1CCCN(C(=O)c2cccc(N(C)C)c2)C1 (centres undefined),?,?,-1.8%,0.2%,10.1,-15.0%
c1ccc(-c2c[n+]3c(n2-c2ccccc2)SCC3)cc1,?,20.6µM*,-3.3%,?,-10.0,?
CCOC(OCC)c1cc2ccccc2cn1,-18.3%,-14.5%,17.1%,5.1%,34.2,?
O=C(O)CCCC[C@@H]1SC[C@H]2NC(=O)N[C@@H]12,5.7%,-11.5%,.,.,.,.
CC1CCN(c2nn3c(=O)c(C(=O)NCCc4ccc(Cl)cc4)cnc3s2)CC1,?,-3.4%,.,.,.,.
Cc1ccc(C)c(OCCCn2c(-c3ccc(Cl)cc3)nc3ccccc3c2=O)c1,-9.6%,-2.3%,.,.,.,.
COc1ccc(Nc2nc(-c3ccccc3F)nc3ccccc23)cc1OC,14.6µM*,14.6µM*,-9.5%,-7.8%,-60.8*,23.1µM*
Fc1ccc(C(c2nnnn2C2CCCCC2)N2CCCC2)cc1 (centres undefined),-1.4%,-24.8%,1.6%,6.7%,8.0,12.3%
O=S(=O)(c1cccc(NC(=S)N2CCN(c3cccc(Cl)c3)CC2)c1)C(F)F,?,?,20.6µM*,23.1µM*,?,-5.5%
C[C@H](CO)N1C[C@H](C)[C@@H](CN(C)C(=O)Nc2ccc(C(F)(F)F)cc2)Oc2ccc(NC(=O)Nc3ccccc3)cc2C1=O,?,?,?,?,?,-3.4%
COc1ccc(OC)c(S(=O)(=O)Nc2cc3c(cc2N2CCCC2)n(C)c(=O)c(=O)n3C)c1,20.6µM*,23.1µM*,-4.2%,7.2%,-6.4,12.8%
CC1CCCC(NC(=O)COC(=O)c2cc(S(=O)(=O)N3CCOCC3)ccc2F)C1C (centres undefined),1.6%,-6.4%,13.1%,-1.4%,20.1,19.1%
O=C(CCNC(=O)c1ccccc1Cl)NCC1COc2ccccc2O1 (centres undefined),1.1%,-17.7%,0.6%,1.0%,3.6,-0.7%
CON(c1nc(Cl)nc(N(C)C)n1)S(=O)(=O)c1ccccc1Cl,4.9%,?,-23.8%,-22.4%,-4.4,-10.0%
CN(CC(=O)Nc1cccc(S(=O)(=O)N2CCCCC2)c1)Cc1ccc(F)cc1,?,?,-21.5%,-4.0%,9.8,?
Cc1nc2ccc(S(=O)(=O)N(C)CC(=O)Nc3ccc(Br)c(C)c3)cc2s1,?,16.4µM*,.,.,.,.
SMILES,DT40 TDP1 CPT,DT40 TDP1 no CPT,HT1080-NT tox,HT1080 IDH1KD tx,IL1B secr inh,ELG1 repair inh
O=c1cc(-c2ccccc2)nc(Sc2ccc([N+](=O)[O-])cc2[N+](=O)[O-])[nH]1,?,?,-0.9%,-24.1%,-62.9*,.
Cc1ccc(NC(=O)N2CCCN(Cc3ccc(F)cc3)C2)cc1C,?,?,14.6µM*,16.4µM*,-19.1,11.5%
N#Cc1c(NC(=O)CCC(=O)O)sc2c1CCCC2,0.581µM*,-0.4%,7.3%,-0.5%,29.1,16.4%
COc1ccc(CCNC(=S)Nc2cccc3ccccc23)cc1,?,16.4µM*,9.9%,0.9%,-9.1,-3.9%
CCOc1ccc(C(=O)c2cn(CC(=O)Nc3ccc(F)c(F)c3)c3cc4c(cc3c2=O)OCCO4)cc1,?,25.9µM*,.,.,.,.
C#Cc1ccccc1OCCCN1CCC(C(O)(c2ccccc2)c2ccccc2)CC1,9.2µM*,8.2µM*,16.4µM*,16.4µM*,0.0,.
CC(CC(c1ccccc1)N1CCc2ccccc2C1)=NO (centres undefined),?,18.4µM*,-11.5%,-5.8%,5.9,.
CSc1cccc(NC(=O)C2CCCN(S(=O)(=O)c3cccs3)C2)c1 (centres undefined),?,18.4µM*,-4.9%,-25.9%,-17.1,?
COc1ccc(NC(=O)C2CCN(S(=O)(=O)c3ccc(OC)c(OC)c3)CC2)cc1,1.1%,-18.0%,-2.4%,0.5%[9.24 µM],21.6,-15.3%
Cc1ccc2c(C(=O)CN3CCSCC3)c(C)[nH]c2c1,16.4µM*,?,0.8%,-1.8%,-11.1,-4.0%
c1cncc(Nc2nc(-c3ccncc3)cs2)c1,?,?,-3.3%,?,?,-16.3%
Cc1c(CC(=O)N2CCN(C(=O)C3COc4ccccc4O3)CC2)c(=O)oc2cc(O)c(Cl)cc12 (centres undefined),-2.5%,-8.7%,0.1%,1.3%,-13.6,?
CCOc1nc2cnccc2n(CC(=O)Nc2cccc(C)c2C)c1=O,-6.0%,-1.5%,1.1%,3.0%,14.7,4.5%
Cc1ccccc1C(=O)NC1CC(C)(C)NC(C)(C)C1,1.3%,0.2%,8.9%,28.5%,-5.1,5.7%
Cc1ccccc1-c1nc(-c2cccnc2)no1,0.6%,-22.8%,0.2%,-15.8%,10.7,?
COc1ccc(-n2c(=O)c3c(c4cc(OC)ccc4n3C)n(Cc3c(F)cccc3Cl)c2=O)cc1,-3.0%,-12.5%,.,.,.,.
Cc1ccc(-n2sc3cc(F)ccc3c2=O)c(C)c1,2.91µM*,2.31µM*,?,?,-103.3*,.
